# According to PubChem BioAssay (NCATS):
# Inconclusive results are not listed. Where a call stands in place of a potency, no number is given. The source made the active and inactive calls. Calls follow the shape of the dose curve; as a rule, active = well fitted inhibition curve with a large enough effect; inconclusive = small, poorly fitted or top-dose-only effect; inactive = flat fitted curve, though single readings scatter.
# Molecular target: Calcium and integrin-binding protein 1 (Homo sapiens) (UniProt Q99828)
# Assay: Primary qHTS for Identification of Calcium Integrin Binding Protein 1 (CIB1) Competitor (AID 1508620);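 also: GST tagged CIB1 binding a fluorescein labelled alphaIIb integrin peptide tracer; top concentration of the series differs between compounds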
# Conditions: CIB1-GST / FITC-alphaIIb peptide fluorescence polarization; series mostly up to 114 µM
# Procedure, shortened: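 CIB1-GST (1 uM final) and compound incubated 15 min at room temperature before adding FITC-alphaIIb peptide tracer (100 nM final). Competition for binding read by fluorescence polarization (ex 480, em 540) after another 15 min at room temperature.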
# Chain of Calcium and integrin-binding protein 1 (Homo sapiens) (Q99828 whole entry, looked up): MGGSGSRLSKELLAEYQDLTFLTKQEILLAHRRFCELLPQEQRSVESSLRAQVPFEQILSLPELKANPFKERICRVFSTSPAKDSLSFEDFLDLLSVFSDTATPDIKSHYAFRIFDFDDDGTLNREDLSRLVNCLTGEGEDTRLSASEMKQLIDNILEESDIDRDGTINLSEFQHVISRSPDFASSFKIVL
row,SMILES,Potency
1,Cc1cc(C)nc(NC(=S)N2CCN(c3ccc4nccn4c3)CC2)c1,inactive
2,Cc1ccc(CNc2ncnc3ccc(-c4sc(C)nc4C)cc23)o1,inactive
3,COC(=O)C1CCN(C(=O)c2ccc3c(c2)ncn3-c2cccc(C)c2)CC1,inactive
4,CC(=O)Nc1sc2c(c1-c1ccc3nonc3c1)CCNC2,inactive
5,O=C(NC1CCCc2c1cnn2-c1ccc(F)cc1F)c1ccccc1 (stereo not given),inactive
6,Cc1ccc(OCCn2c(CCNC(=O)C3CCN(C(=O)OC(C)(C)C)CC3)nc3ccccc32)cc1,inactive
7,O=[S+]([O-])(c1ccc2c(c1)OCCO2)N1CCN([S+](=O)([O-])c2c(F)cc(O)cc2F)CC1,inactive
8,Cc1nnc2sc(-c3cccc(NC(=O)c4ccc(-c5cccc(Cl)c5)o4)c3)nn12,inactive
9,O=C1c2ccccc2C(=O)N1c1ccccc1O,inactive
10,O=C1c2ccccc2C(=O)N1c1ccc(Cl)cc1,inactive
11,CC(C)c1ccccc1-c1ncc(F)c(NC2(c3ccc(-c4cccnc4)cc3)CC2)n1,inactive
12,CCC(=O)NC(C)c1cc(Cl)c2cccnc2c1O (stereo not given),inactive
13,O=C(Nc1ccc(-c2nc3ccccc3[nH]2)cc1)c1ccc(Cl)c(Cl)c1,inactive
14,O=S1(=O)N=C(Oc2cccc3ccccc23)c2ccccc21,inactive
15,O=C(O)c1ccc2c(c1)C(=O)N([C@H](Cc1ccc3ccccc3c1)C(=O)O)C2=O,inactive
16,Cc1ccc(-c2ccc(=O)n(CC(=O)NCCc3ccc(O)cc3)n2)cc1,inactive
17,COc1cc(O)c(C(CC(=O)N2CCC[C@H](C)C2)c2ccc3c(c2)OCO3)c(OC)c1 (stereo not given in full),inactive
18,COc1ccc(NC(=O)CN(C)C(=O)c2cc3c(s2)CCC3)cc1,inactive
19,COc1ccc(Cn2ncc3c4sc(C)cc4n(C)c3c2=O)cc1F,inactive
20,COc1ccc([S+](=O)([O-])Nc2ccc(-c3nc4ccccc4[nH]3)cc2)cc1OC,inactive

row,SMILES,Potency
1,O=C1Nc2ccccc2/C1=C\c1ccc([N+](=O)[O-])cc1,inactive
2,Cc1ccnc(NC(=S)NCCN(C)c2cccc(C(F)(F)F)c2)c1,inactive
3,COc1cccc(NCc2ccc(O)c3ncccc23)n1,inactive
4,Cc1ccc(OCCn2c(CCNC(=O)COc3ccccc3Br)nc3ccccc32)cc1,inactive
5,COC(=O)c1sc2c(c1-c1nc3ccccc3s1)CCNC2,inactive
6,O=C(CNC(=O)c1ccc(Cl)c(C(F)(F)F)c1)OC(C(=O)Nc1cc(C(F)(F)F)ccc1Cl)c1ccccc1 (stereo not given),inactive
7,CC1=C(C(=O)Nc2ccccc2C)C(c2ccccc2Br)N=C(Nc2nc3ccccc3o2)N1 (stereo not given),inactive
8,Cc1sc(NC(=O)Cc2ccc3c(c2)OCO3)nc1-c1ccc2c(c1)CCN2,inactive
9,Cc1cnc(-c2ccccc2C2COC2)nc1NCc1ccc(-n2ccnn2)cc1,inactive
10,C[C@H]1CN(S(=O)(=O)c2ccc3c(c2)OCCO3)CCN1S(=O)(=O)c1c(F)cccc1F,inactive
11,Cc1ccc(C(=O)Oc2ccc(-c3nc4ccccc4[nH]3)cc2)cc1Br,inactive
12,CN(Cc1ccco1)c1ncnc2ccc(-c3cccc(Cl)c3)cc12,inactive
13,Cc1ccc(C)n1-c1cccc(-c2nn[nH]n2)c1,inactive
14,O=[S+]([O-])(c1ccc(-c2ccccc2)cc1)N1CCN([S+](=O)([O-])c2ccc3c(c2)OCCO3)CC1,inactive
15,COc1ccccc1-n1cnc2cc(C(=O)N3CCCCC3)ccc21,inactive
16,N=c1c2c(ncn1CCN1CCOCC1)Oc1ccc3ccccc3c1C2c1ccccc1 (stereo not given),inactive
17,Cc1cnc(-c2ccccc2C2COC2)nc1NCC1CCN(c2cccnc2)CC1,inactive
18,COc1ccc2nc(-c3ccc(N(C)C)cc3)sc2c1,inactive
19,O=C1CCCC2=C1C(c1[nH]ncc1Cl)N=C(Nc1nc3ccc(Cl)cc3o1)N2 (stereo not given),inactive
20,O=C(OCC#CCSc1nnc(-c2ccc3ccccc3c2)o1)c1ccsc1,inactive
